This is part of a sample that, as a whole, favours compounds with a hit. Of some 83,000 tested, about 20% had one in any assay.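 Activity criterion: percent growth below 10, measured after cells in 96-well plates were exposed to a single compound concentration for 48 hours.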 Values without a mark were called inactive. Calls of active or inactive are those of the source.

Test systems include DU-145 prostate; K-562 leukemia; MALME-3M melanoma; MDA-MB-231 breast; RXF 393 renal; SF-268 CNS; SF-295 CNS; SF-539 CNS; UACC-257 melanoma; M14 melanoma.
Holding throughout (experiment): NCI-60 one-dose screen, 48 h (100 = growth as untreated, 0 = no growth, -100 = all killed)
What all share (settings): 10 µM unless noted

As for `Cc1[nH]ccc2cc3nc4ccccc4c3cc12`, the growth is 34.4% in the assay on DU-145 prostate; 12.1% with K-562 leukemia; 29.8% in the assay on MALME-3M melanoma; 26.3% in the assay on MDA-MB-231 breast; 17.5% in the assay with RXF 393 renal; 40% in the assay on SF-268 CNS. Further, the growth with SF-295 CNS was 20.1%; in the assay with SF-539 CNS, 34%; in the assay with UACC-257 melanoma it was 39.9%; in the assay on M14 melanoma it was 38%.

With `CN1CCC[C@@H]1CCO[C@](C)(c1ccccc1)c1ccc(Cl)cc1`, the growth with DU-145 prostate is 91.5%; in the assay on K-562 leukemia, 30.4%; with MALME-3M melanoma, 71.8%; in the assay with MDA-MB-231 breast, 88.7%; in the assay on RXF 393 renal it was 38.7%; in the assay with SF-268 CNS, 81.8%. Moreover, the growth in the assay on SF-295 CNS is 63.2%; with SF-539 CNS it was 76.2%; in the assay with UACC-257 melanoma it was 23.4%; with M14 melanoma, 15.6%.

With `COc1ccccc1-n1c(-c2ccc(O)cc2C)cn2c3c(=O)[nH]c(=O)n(C)c3nc12`, the growth with DU-145 prostate is 112%; with K-562 leukemia it was 98.9%; with MALME-3M melanoma it was 97.6%; with MDA-MB-231 breast, 65%; in the assay on RXF 393 renal, 72.4%; in the assay with SF-268 CNS, 86.4%. The growth with SF-295 CNS is 99.8%; with SF-539 CNS, 88.8%; with UACC-257 melanoma, 82.2%; with M14 melanoma, 88.7%.

Turning to `NS(=O)(=O)c1ccc(-n2ncc3c(N/N=C/c4ccccc4)ncnc32)cc1`, the growth with DU-145 prostate is 73.1%; in the assay on K-562 leukemia, 83.1%; with MALME-3M melanoma, 85.6%; in the assay with MDA-MB-231 breast it was 101%; in the assay with RXF 393 renal, -18.8% (active); in the assay with SF-268 CNS, 76.9%. The growth in the assay on SF-295 CNS is 29.8%; in the assay with SF-539 CNS, 76.2%; with UACC-257 melanoma, 62.4%; in the assay on M14 melanoma, 116%.

Consider `Cc1sc2nc(NCc3ccccc3)[nH]c(=O)c2c1C`, for which the growth is 73.4% with DU-145 prostate; 12.9% in the assay with K-562 leukemia; 75.7% with MALME-3M melanoma; 59.8% with MDA-MB-231 breast; 69% in the assay on RXF 393 renal; 74.2% in the assay with SF-268 CNS. The growth was 52.4% with SF-295 CNS, 65.5% in the assay with SF-539 CNS, 73% with UACC-257 melanoma and 27.8% in the assay with M14 melanoma.

`CC[C@@H](c1ccc(O)c(O)c1)[C@@H](CC)c1ccc(O)c(O)c1`: the growth in the assay on DU-145 prostate was 110%; with K-562 leukemia, 31.8%; in the assay with MALME-3M melanoma, 39.2%; with MDA-MB-231 breast it was 89.7%; in the assay on RXF 393 renal, 71.5%; in the assay on SF-268 CNS, 98%. Moreover, the growth was 130% in the assay on SF-295 CNS, 102% with SF-539 CNS, 101% in the assay on UACC-257 melanoma and 62.4% with M14 melanoma.

Take `N#Cc1c(NC(=O)c2ccco2)[n+]([O-])c2ccccc2[n+]1[O-]`: the growth with DU-145 prostate was 95.5%; in the assay on K-562 leukemia, 84.9%; in the assay on MALME-3M melanoma, 112%; with MDA-MB-231 breast, 96.1%; in the assay with RXF 393 renal, 95.5%; in the assay on SF-268 CNS, 110%. For the same compound, the growth in the assay on SF-295 CNS is 107%; with SF-539 CNS it was 84.4%; in the assay on UACC-257 melanoma, 102%; with M14 melanoma it was 104%.

On to `ICCC(c1ccccc1)(c1ccccc1)c1ccccc1`, for which the growth is 79.1% in the assay on DU-145 prostate; -9.2% (active) with K-562 leukemia; -43.4% (active) in the assay with MALME-3M melanoma; 41.7% with MDA-MB-231 breast; 28.4% in the assay with RXF 393 renal; 62.7% in the assay with SF-268 CNS. The growth is 51.3% with SF-295 CNS, 10.6% with SF-539 CNS, -62.8% (active) with UACC-257 melanoma and -76.2% (active) in the assay with M14 melanoma.

For `Cc1cc2c(cc1C)[n+](Cc1ccc3ccccc3n1)cn2Cc1ccc2ccccc2n1`, the growth in the assay with DU-145 prostate is 24.1%; in the assay on K-562 leukemia, -0.971% (active); in the assay with MALME-3M melanoma, -28% (active); in the assay on MDA-MB-231 breast, -7.81% (active); in the assay on RXF 393 renal, -6.38% (active); in the assay with SF-268 CNS, 16.8%. For the same compound, the growth in the assay on SF-295 CNS is 5.16% (active); with SF-539 CNS, 14.8%; in the assay with UACC-257 melanoma it was -16.6% (active); in the assay with M14 melanoma it was -13.3% (active).

Regarding `COc1cccc(/C=N\NC(=O)c2ccncc2)c1O`, the growth in the assay with DU-145 prostate is 51.7%; in the assay with K-562 leukemia, 71.2%; in the assay with MALME-3M melanoma, 68.3%; in the assay with MDA-MB-231 breast, 47.1%; in the assay on RXF 393 renal, 57.3%; with SF-268 CNS, 42.2%. The growth with SF-295 CNS is 55.8%; in the assay on SF-539 CNS, 55.7%; with UACC-257 melanoma, 49.6%; in the assay with M14 melanoma it was 34.4%.

On to `Cc1ccc2nc(-c3ccc(N(C)C)c(Br)c3)cn2c1`, for which the growth in the assay on DU-145 prostate is 93.7%; with K-562 leukemia, 29%; in the assay on MALME-3M melanoma it was 116%; in the assay with MDA-MB-231 breast, 92.9%; in the assay on RXF 393 renal it was 62.8%; with SF-268 CNS it was 78.2%. The growth was 90.5% with SF-295 CNS, 65.9% with SF-539 CNS, 90.7% in the assay on UACC-257 melanoma and 78.6% in the assay on M14 melanoma.

Regarding `Cn1cnc([N+](=O)[O-])c1Sc1nc(N)nc2nc[nH]c12`, the growth in the assay with DU-145 prostate was 25.7%; with K-562 leukemia, 4.56% (active); in the assay with MALME-3M melanoma, 68.8%; in the assay on MDA-MB-231 breast it was 29.6%; with RXF 393 renal, 44.8%; in the assay on SF-268 CNS it was 29%. Further, the growth with SF-295 CNS was -2.69% (active); in the assay on SF-539 CNS it was 16.4%; in the assay with UACC-257 melanoma it was 45.3%; with M14 melanoma it was 14.4%.

As for `NC(=O)NS(=O)(=O)c1ccc(N2N=C(C(F)(F)F)CC2c2cc(C(F)(F)F)cc(C(F)(F)F)c2)cc1` (stereo not given), the growth with DU-145 prostate was 85.1%; in the assay with K-562 leukemia, 57.7%; in the assay on MALME-3M melanoma it was 87.4%; in the assay on MDA-MB-231 breast, 91.6%; in the assay with RXF 393 renal, 11.8%; in the assay on SF-268 CNS, 67.8%. The growth in the assay on SF-295 CNS was 68.6%; in the assay with SF-539 CNS, 89.5%; with UACC-257 melanoma, 31.5%; with M14 melanoma it was 79.7%.

In the case of `c1ccc2nc(Cn3c[n+](Cc4ccc5ccccc5n4)c4ccccc43)ccc2c1`, the growth in the assay with DU-145 prostate was 60.8%; with K-562 leukemia it was 17.8%; in the assay with MALME-3M melanoma, 20.3%; with MDA-MB-231 breast it was 26.4%; in the assay with RXF 393 renal it was 44.1%; with SF-268 CNS, 54.9%. The growth was 55.5% in the assay on SF-295 CNS, 41.5% in the assay on SF-539 CNS, -9.49% (active) with UACC-257 melanoma and 21.7% in the assay with M14 melanoma.

The values above are taken from PubChem BioAssay (NCI).
